Most compounds without a hit are left out; they make up all but 4.5% or so of the library.
CSC inhib – blocks cancer stem cells. hit rate 1.1% among 300,000. inhibition, % at 7.5 µM. cancer stem cell-like cells viability, luminescence; in the data active means inhibition above about 75%; tested in HMLE shEcad cells
Jurkat NFkB inh – lowers PMA/ionomycin-induced NF-kB signal in Jurkat cells; PMA/ionomycin-induced NF-kB luciferase reporter, luminescence; inhibition, % at 4 µM; hit rate 0.53% among 330,000; in the data active means inhibition above about 50%
697 NFkB inh – inhibitors of the PMA/ionomycin-induced NF-kB reporter in 697 B cells. hit rate 0.33% among 330,000. 697 B-cell NF-kB luciferase reporter, 16 h. AID 435022. inhibition, % at 4 µM; in the data active means inhibition above about 35%
Mdm2 MdmX PPI – human Mdm2/MdmX binding inhibition. O15151+Q00987. SaOS-2 split-luciferase Mdm2/MdmX complementation, luminescence. inhibition, % at 8 µM. hit rate 3% among 330,000;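 active means inhibition of at least 50% at 8 µM in the primary screen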
Target sequence (O15151 whole entry, looked up): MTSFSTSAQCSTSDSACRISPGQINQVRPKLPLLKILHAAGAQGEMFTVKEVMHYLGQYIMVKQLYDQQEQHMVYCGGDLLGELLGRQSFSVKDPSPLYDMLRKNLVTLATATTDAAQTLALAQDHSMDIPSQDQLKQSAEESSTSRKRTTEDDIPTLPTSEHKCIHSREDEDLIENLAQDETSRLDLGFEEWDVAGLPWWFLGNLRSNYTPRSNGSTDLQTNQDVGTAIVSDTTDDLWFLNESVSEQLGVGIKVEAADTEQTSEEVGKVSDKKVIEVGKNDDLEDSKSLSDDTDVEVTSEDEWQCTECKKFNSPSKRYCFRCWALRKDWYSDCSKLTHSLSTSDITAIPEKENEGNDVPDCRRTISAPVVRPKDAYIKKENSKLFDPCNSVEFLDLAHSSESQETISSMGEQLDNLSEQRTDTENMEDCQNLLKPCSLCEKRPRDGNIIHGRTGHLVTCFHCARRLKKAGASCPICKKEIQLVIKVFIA
Target sequence (Q00987 whole entry, looked up): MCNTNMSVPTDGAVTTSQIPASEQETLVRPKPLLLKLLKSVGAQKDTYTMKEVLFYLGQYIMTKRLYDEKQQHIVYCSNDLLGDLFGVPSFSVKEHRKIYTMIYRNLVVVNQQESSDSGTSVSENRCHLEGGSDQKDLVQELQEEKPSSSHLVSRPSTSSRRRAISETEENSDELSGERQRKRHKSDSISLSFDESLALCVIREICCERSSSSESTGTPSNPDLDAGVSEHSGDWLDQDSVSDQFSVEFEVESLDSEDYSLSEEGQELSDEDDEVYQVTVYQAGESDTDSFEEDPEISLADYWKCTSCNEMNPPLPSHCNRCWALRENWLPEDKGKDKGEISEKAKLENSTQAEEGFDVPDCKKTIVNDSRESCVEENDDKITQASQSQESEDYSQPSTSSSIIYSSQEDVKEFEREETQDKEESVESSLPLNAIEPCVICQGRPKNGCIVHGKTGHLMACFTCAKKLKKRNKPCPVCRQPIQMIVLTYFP
Gli-Sufu antag – blocks Gli-Sufu signaling in a luciferase reporter; AID 588413; hit rate 0.74% among 340,000; Sufu-KO-LIGHT fibroblasts, Gli luciferase reporter luminescence; inhibition, % at 5 µM;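 active means inhibition above about 55%, limit read from the data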;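 further: 0% = DMSO-treated cells and 100% = wells with medium but no cells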
aSyn UTR inh – 5' untranslated region of α-synuclein, MLPCN primary screen; alpha-synuclein 5'UTR reporter, inhibitor activity; inhibition, % (tested at 7.5 µM); hit rate 0.82% among 300,000; in the data active means inhibition above about 60%;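 further: H4 neuroglioblastoma cells stably carrying SNCA 5'UTR luciferase fusion; 0% = DMSO wells and 100% = positive control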
Gli antag conf – Gli-SUFU antagonism confirmation, single concentration; Sufu-KO-LIGHT cells, Gli luciferase reporter, luminescence; shares compounds with Gli-Sufu antag; inhibition, % at 5 µM; hit rate 40% among 2,500;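 active means mean inhibition at 5 µM reaching about 45%, limit read from the data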;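 further: plate controls were DMSO-treated cells for no effect and wells lacking cells for full effect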
SufuKO cytotox – counter-screen for Gli-SUFU antagonists: cytotoxicity; shares compounds with Gli-Sufu antag; Sufu-KO-LIGHT cells cytotoxicity, ATP luminescence; cytotoxicity, % at 5 µM; hit rate 32% among 2,500;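 active means mean cytotoxicity at 5 µM above about 25%, limit read from the data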;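 further: cells exposed to compound overnight for roughly 16 to 18 hours; plate controls were DMSO wells with cells for no effect and medium without cells for full effect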
Wnt3a counter – inhibits Wnt3a reporter, counter-screen for Gli-SUFU antagonists | shares compounds with Gli-Sufu antag | Wnt-LIGHT cells, Wnt3a-driven luciferase reporter, luminescence | inhibition, % at 6.25 µM | hit rate 20% among 2,500 | AID 651995;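 active means mean inhibition above about 25%, limit read from the data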
* hit, by the source's call; / = no result given.

SMILES	CSC inhib	Jurkat NFkB inh	697 NFkB inh	Mdm2 MdmX PPI	Gli-Sufu antag	aSyn UTR inh	Gli antag conf	SufuKO cytotox	Wnt3a counter
Cc1cc(NC(=O)COC(=O)CNC(=O)c2cccs2)c([N+](=O)[O-])cc1C	-8.6	-9.2	1.0	-0.8	1.9	-6.3	/	/	/
CCC(=O)NN1CCc2cc3ccc(C)cc3nc21	-8.1	6.9	2.2	19.7	28.7	13.3	/	/	/
COc1ccc(S(=O)(=O)Cc2ccc(C(=O)N3CCN(c4ccc(Cl)cc4)CC3)o2)cc1	-15.5	16.4	-7.6	-13.5	52.3	26.7	18.4	10.9	-29.0
Cc1ccc2[nH]c(=O)c(CN(Cc3cccs3)Cc3nnnn3CC3CCCO3)cc2c1 (centres undefined)	-9.1	8.5	-1.7	-21.3	54.2	-10.8	21.1	13.7	-16.9
O=C(Nc1ccc2cn[nH]c2c1)c1c(Cl)cccc1Cl	-7.6	-1.0	5.6	-1.3	-6.3	-26.3	/	/	/
Cc1cc(C(=O)Cn2cc(C(F)(F)F)ccc2=O)c(C)n1-c1ccccc1	25.9	15.8	-17.9	-28.8	-2.1	22.8	/	/	/
O=C(Cc1cccs1)Nc1ccc2c(c1)C(=O)OC2	2.0	-6.5	16.4	0.1	99.0*	8.0	14.8	4.8	1.6
CC(=O)N(c1ccc(Cl)cc1)c1c[nH]c2ccccc12	/	17.2	4.7	-5.4	55.7*	-29.1	13.6	7.5	-11.3
NCCCn1c(C(=O)c2cc(Cl)c(N)c(Cl)c2)c2ccc(C(F)(F)F)cc2[n+]1[O-]	-10.3	-16.8	-11.8	39.9	9.9	0.9	/	/	/
N#Cc1ccccc1OCC(=O)NC(=O)NC1CCS(=O)(=O)C1 (centres undefined)	/	-6.2	-0.3	20.0	-15.1	/	/	/	/
O=C(C1CCN(Cc2ccc(F)cc2)CC1)N(CCc1ccccc1)Cc1ccccc1	49.7	-0.3	5.2	41.9	58.3*	10.6	24.4	2.1	-49.4
O=C(N/N=C/c1ccccc1Br)c1cccc(S(=O)(=O)N2CCOCC2)c1	/	-2.8	1.7	15.4	-1.7	/	/	/	/
CC(C)N(CCCNC(=O)C1CCC(CNS(=O)(=O)c2ccccc2)CC1)Cc1ccccc1 (centres undefined)	17.6	-6.3	-0.9	-3.8	60.2*	-11.2	27.5	18.2	-10.0
COc1ccccc1CCNC(=O)c1cc(-c2ccncc2)nc2ccc(Br)cc12	/	/	/	/	67.4*	18.3	32.0	25.5*	3.6
CCOC(=O)C1=C(COC(=O)c2ccc(OC)c(S(=O)(=O)N3CCOCC3)c2)NC(=O)NC1C (centres undefined)	/	/	/	/	-3.4	/	/	/	/
O=C(C1CC(=O)N(c2ccc(Cl)cc2)C1)N1CCC(c2nc3ccccc3[nH]2)CC1 (centres undefined)	7.9	11.3	-16.3	13.6	7.2	28.4	/	/	/
COc1cc(OC)c(NS(=O)(=O)c2ccc(Cl)c(C(=O)OC(C)C(=O)N3CCCC3)c2)cc1Cl (centres undefined)	-27.9	-0.4	-14.2	-1.4	50.6	-5.0	25.3	13.5	-14.4
COCCCNC(=O)/C(C#N)=C/c1cc(C)[nH]c1C	-12.2	8.2	3.6	7.6	56.8*	-28.2	17.2	5.7	-0.9
COc1ccc(O)c(C(=O)c2cnc3c(c2)c(=O)[nH]c(=O)n3C)c1	-11.6	-4.6	16.0	5.4	56.6*	4.8	27.5	6.6	33.2*
CCOCCCNC(=O)c1c[nH]c2c(CC)cccc2c1=O	/	-3.3	11.7	-1.9	-5.9	7.5	/	/	/
CC(=O)c1cn(CCOc2ccccc2C)c2ccccc12	2.0	39.7	24.9	10.9	64.6*	22.1	56.3*	24.7	29.6*
Cn1c(N2CCCC2)nc2c1c(=O)n(Cc1ccc(F)cc1)c(=O)n2C	-6.5	4.4	-0.3	38.4	53.3	37.7	12.4	2.2	-19.6
NC1CCCCC1N=Cc1c(O)n(CCc2ccc(F)cc2)c(=O)[nH]c1=O (centres undefined)	/	/	/	/	-9.7	-2.3	/	/	/
O=c1c(Cl)c(Cl)cnn1Cc1nnc(-c2ccc(Cl)cc2)o1	/	/	/	/	13.5	-179.2	/	/	/
O=S(=O)(c1ccc2c(c1)nc(COc1ccc(Cl)cc1)n2CC1CCCO1)N1CCOCC1 (centres undefined)	-7.3	0.7	-23.4	-9.8	59.9*	38.5	45.4*	9.0	32.8*
SMILES	CSC inhib	Jurkat NFkB inh	697 NFkB inh	Mdm2 MdmX PPI	Gli-Sufu antag	aSyn UTR inh	Gli antag conf	SufuKO cytotox	Wnt3a counter
Cn1c(=O)c2c(nc(SCC(=O)NCc3ccc4c(c3)OCO4)n2Cc2ccc(Cl)cc2)n(C)c1=O	-1.2	-18.5	-2.9	27.8	61.6*	15.9	26.9	-7.1	-25.2
CCCCCCCCCCOC(=O)C[N+](C)(C)C/C=C(/C)Cl	58.7	9.9	-19.2	38.9	63.4*	3.5	69.5*	26.6*	35.2*
Cc1ccc(S(=O)(=O)N2CCN(C(=O)c3ccc(S(=O)(=O)N4CCCC4)cc3)CC2)cc1	55.6	3.9	-14.3	-8.8	57.2*	18.3	42.7	22.5	-13.4
CCN(Cc1ccncc1)C(=O)c1cccc(S(=O)(=O)N2CCCCC2)c1	-23.6	6.9	1.2	-5.9	94.6*	/	19.8	11.2	-16.8
COc1ccc(OC)c(NC(=O)C2CCN(S(=O)(=O)c3c(C)noc3C)CC2)c1	3.1	7.2	13.5	-8.6	94.1*	4.0	24.9	-1.5	6.6
CC(=O)c1cc(F)ccc1OCC(=O)Nc1ccc2c(c1)OCO2	-16.0	-140.4	-117.9	-173.7	-67.0	/	/	/	/
COc1ccc(-c2nc(-c3ccc(Br)o3)no2)cc1OC	6.8	-91.3	-59.9	-51.3	-37.7	-210.5	/	/	/
COc1ccc(-c2oc3cc(O)c(OC)c(O)c3c(=O)c2OC)cc1	-6.7	19.5	-3.3	26.8	-9.3	-45.5	/	/	/
COc1ccc(-n2c(C)nnc2SCC(=O)Nc2ccccc2F)cc1	-1.1	0.5	-7.1	-3.7	-5.2	-26.2	/	/	/
CCN(CC)CCN(C(=O)c1cc2ccccc2cc1OC)c1nc2ccc(F)cc2s1	44.8	-22.3	1.2	29.4	51.0	-23.7	28.1	-1.6	-34.6
CC(OC(=O)c1cccc(-n2cnnn2)c1)C(=O)Nc1ccc(F)cc1 (centres undefined)	-11.1	7.4	-22.7	18.1	50.0	-6.8	24.6	10.2	5.6
CCOC(=O)N1CCN(c2ncnc3c2cnn3-c2ccc(Cl)cc2)CC1	/	/	/	/	/	-85.7	/	/	/
COc1ccc(N=C2NC(=O)/C(=C/c3ccc(O)c(OC)c3)S2)cc1	49.0	-6.3	-15.3	45.5	2.9	20.3	/	/	/
O=C(NNC(=O)c1cc([N+](=O)[O-])ccc1Cl)c1cccnc1	6.9	0.6	5.5	1.2	53.7	/	8.7	21.0	-23.6
CCOc1cc(/C=C2/NC(=O)N(Cc3ccccc3F)C2=O)ccc1O	/	29.4	4.6	23.0	74.3*	-4.8	70.5*	19.3	45.4*
